Screening data deposited in PubChem by several laboratories.
Mot1-301 SUMO – SUMOylation pathway inhibition by Mot1-301 growth rescue | actives 1% (n = 320,000) | growth rescue, % at 18.8 µM | AID 2716 | S. cerevisiae Mot1-301 growth rescue, ATP luminescence, 38.5C; percent above DMSO median, 100 means doubled;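 active = every valid replicate shows activation above 250% relative to neutral control wells; inactive = the rest, any valid replicate at or below 250%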
V-ATPase pHluor – regulators of yeast V-ATPase proton transport; S. cerevisiae, pHLuorin cytosolic pH fluorescence; response, % at 10 µM; actives 0.37% (n = 350,000); AID 504577; in the data active = response mostly above about 7.3%, no sharp cut-off; inactive = mostly below about 5.4%; note: actives read high
AI-2 QS modul – modulators of Vibrio harveyi AI-2 quorum sensing system; activity change, % at 7.5 µM; actives 0.4% (n = 300,000); Vibrio harveyi JMH597 AI-2 luminescence/OD600 ratio, 9 h; hits give low values; strain lacks LuxN and CqsS sensors; 0 = neutral-control median; AID 2094; in the data active = activity change below about -75%, passing the limit was not always enough;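 note: luminescence divided by OD600 gain over 9 h not by final OD600 alone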
ATG4B inhibitor – ATG4B (human) cysteine protease inhibition; Q9Y4P1; ATG4B cleavage of LC3-PLA2, NBD-HPC fluorescence, 1 h; inhibition, % at 8.33 µM; actives 0.51% (n = 340,000); AID 504462; in the data active = inhibition above about 40%
Target sequence (Q9Y4P1 whole entry, looked up): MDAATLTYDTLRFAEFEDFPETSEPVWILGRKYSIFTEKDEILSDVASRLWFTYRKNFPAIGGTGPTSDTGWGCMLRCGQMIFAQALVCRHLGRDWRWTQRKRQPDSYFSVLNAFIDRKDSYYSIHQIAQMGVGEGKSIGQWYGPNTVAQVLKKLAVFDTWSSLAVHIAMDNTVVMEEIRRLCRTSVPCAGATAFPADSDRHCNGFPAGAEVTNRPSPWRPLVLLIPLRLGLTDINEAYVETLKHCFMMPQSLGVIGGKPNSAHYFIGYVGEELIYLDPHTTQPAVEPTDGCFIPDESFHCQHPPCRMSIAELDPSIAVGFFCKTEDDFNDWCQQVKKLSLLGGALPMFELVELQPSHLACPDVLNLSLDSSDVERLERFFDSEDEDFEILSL
Efflux pump inh – blocks antifungal efflux pumps in multiplex yeast assay. S. cerevisiae Candida pump triplex, Nile Red efflux. inhibition, % at 10 µM. actives 0.44% (n = 330,000). AID 485275;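 active = plate passing quality check with inhibition over a set limit, or well fluorescence over plate mean plus 4 SD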;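 note: Nile Red retained in pooled yeast measured as flow cytometry median fluorescence; higher means more Nile Red kept so more efflux inhibition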
Each line names hits and unclear results; the compound was inactive in the other large screens. Shown are actives, neighbours in structure and some others; about 2.5% of the full set was active somewhere.

COc1ccc(C(=O)NCCc2cnc[nH]2)cc1OC	Mot1-301 SUMO 282.2
O=C(c1ccc([N+](=O)[O-])cc1)N1C=CC(C(F)(F)F)=NCC1	Mot1-301 SUMO 346
NC(=O)c1sc(=S)n2c1[nH]c(=O)c1sccc12	Mot1-301 SUMO 729.8
CCn1nnnc1SCC(=O)N1CCc2ccccc21	none
CCOc1ccccc1NC(=O)CCCNC(=O)c1ccc(Cl)cc1	none
CCOC(=O)CSC1=NC(=O)/C(=C\c2ccc(Cl)cc2)S1	V-ATPase pHluor 11
CCCN1CCC(NC(=O)Nc2ccc(F)cc2F)CC1	V-ATPase pHluor 15.1
COc1ccc(CNc2nc(NCc3ccc(OC)c(OC)c3)n(C(=O)c3cccs3)n2)cc1OC	none
COc1ccccc1N1CCN(C2CCCN(C(=O)CCc3ccccn3)C2)CC1 (stereo not given)	none
COC(=O)[C@@H](Cc1ccccc1)NC(=O)Cn1cc(C)c(=O)[nH]c1=O	none (no result: Mot1-301 SUMO, AI-2 QS modul, Efflux pump inh)
COc1ccc(CN(C)C(=O)C23CC4CC(CC(C4)C2)C3)c(OC)c1	Mot1-301 SUMO 328
Nc1cccc(-c2c[nH]c3ncc(-c4cccnc4)cc23)c1	none (no result: Mot1-301 SUMO, AI-2 QS modul, Efflux pump inh)
CSc1cccc(NC(=S)N(CCN(C)C)C(C)c2ccncc2)c1 (stereo not given)	Mot1-301 SUMO 318
COc1ccccc1C(=O)NCC(=O)OCC(=O)c1cccc2ccccc12	Mot1-301 SUMO 321.4
O=C(/C=C/c1ccco1)NC1CCCC1	Mot1-301 SUMO 693
O=C1CN(/N=C/c2ccc([N+](=O)[O-])o2)C(=O)N1	AI-2 QS modul -89 (no result: V-ATPase pHluor)
Cn1cc(Cl)c(C(=O)Nc2cnn(Cc3ccc(F)cc3)c2)n1	AI-2 QS modul -81
Cc1nc(N2CCCCC2)nc(N2CCCCC2)c1C=O	none
CS(=O)(=O)c1ccc2nc(NC(=O)CCC(=O)c3cccs3)sc2c1	AI-2 QS modul -96
O=C(COC(=O)Cc1ccc(F)cc1)NC1CCCCCC1	none (no result: Mot1-301 SUMO, AI-2 QS modul, Efflux pump inh)
CC(C)c1ccc(NC(=O)C2C3C=CC4(O3)C2C(=O)N(CCCN2CCOCC2)C4C(=O)NC2CCCCC2)cc1 (stereo not given)	none
O=C(CC1CCCC1)N1CCN(S(=O)(=O)c2ccccc2)CC1	V-ATPase pHluor 667.7 (no result: AI-2 QS modul)
CCNC(=O)c1c(NC(=O)c2cc(-c3cc(C)cc(C)c3O)n[nH]2)sc2c1CCCC2	none (no result: Mot1-301 SUMO, AI-2 QS modul, Efflux pump inh)
Cc1ccc(S(=O)(=O)Oc2ccc(/C=C(/NC(=O)c3ccccc3)C(=O)O)cc2)cc1	Mot1-301 SUMO 699.6
O=C1CCCc2nc3c(cc21)C(O)Oc1ccccc1-3 (stereo not given)	V-ATPase pHluor 15.8
CC1CN(CCOc2ccc(Cl)cc2Cl)CC(C)O1 (stereo not given)	Mot1-301 SUMO 272
O=C(N/N=C/c1cccc(C(F)(F)F)c1)C1CCN(c2ncc(C(F)(F)F)cc2Cl)CC1	none
COc1cc(/C=C(\C#N)c2nc3ccccc3[nH]2)cc(Br)c1OCc1ccc(F)cc1	none
CC(C)(C)OC(=O)NCC1CCC(C(=O)NC[C@H](CC(=O)O)c2ccc(Cl)cc2)CC1 (stereo not given in full)	Mot1-301 SUMO 336
Oc1cccc(Nc2nc(O)c(/C=C3\C=Nc4ccccc43)s2)c1	none (no result: AI-2 QS modul)
Cc1cc(NC(=O)COC(=O)c2c(C)noc2C)ccc1Br	AI-2 QS modul -91.1
Cc1cc(Cl)ccc1NC(=O)c1ccc2c(c1)OCO2	V-ATPase pHluor 14.7
O=S(=O)(Nc1nc2ccccc2nc1N1CCc2ccccc2C1)c1ccc(Br)cc1	none (no result: AI-2 QS modul)
CCOC(=O)C(Cc1ccccc1)C(=O)Nc1cccc2ccccc12 (stereo not given)	none
COc1ccc(-n2cc(-c3ccc(OC)c(OC)c3)[nH]c2=S)cc1	Mot1-301 SUMO 545
CCCCCCCc1n[nH]c(=S)n1Cc1ccccc1	none
CNC(=O)N(O)C1N(NC(=O)Nc2ccccc2)C(=S)SC1(C)C (stereo not given)	none
COc1ccc(Oc2ncc(CN3CCN(c4ccccc4)CC3)s2)cc1	none
Cn1nc(-c2ccc(Cl)cc2)nc2c(=O)n(C)c(=O)nc1-2	AI-2 QS modul -76.5 (no result: V-ATPase pHluor, ATG4B inhibitor)
Nc1ccc2nc3c(=O)n(CCc4ccccc4)c(=O)[nH]c3nc2c1	V-ATPase pHluor 51
COc1ccc2nc(N3CCCC3)c(C#N)cc2c1	V-ATPase pHluor 11
CCSc1nnc(-c2cnn(-c3ccccc3)c2-n2cccc2)n1C	none
CC(C)(C)C(=O)NCC12C=CC(O1)C1C(=O)N(c3ccccc3)C(=O)C12 (stereo not given)	none
COc1ccc(C(=O)CC(Nc2ccc([N+](=O)[O-])cc2)c2ccc(OC)cc2)cc1 (stereo not given)	none
Cc1nn(-c2ccccc2)c(N)c1C(c1ccc(C(C)C)cc1)c1c(C)nn(-c2ccccc2)c1N	Mot1-301 SUMO 409
CCCCCCC(=O)N(O)C1CC(=O)N(c2ccc(Br)cc2)C1=O (stereo not given)	Mot1-301 SUMO 338.0
CCCC(=O)NC(c1ccc(N(C)C)cc1)c1ccc2cccnc2c1O (stereo not given)	AI-2 QS modul -90.2
S=C1NC2(CCCCCC2)N=C1c1ccccc1	none
Clc1ccc(C2=NCCn3nc4ccccc4c32)cc1	none
Cc1ccc(NC(=O)Nc2ccccc2)cc1[N+](=O)[O-]	none
COc1cc(OC)cc(C(=O)N[C@H](C(=O)Nc2cccc(S(=O)(=O)N3CCCC3)c2)C(C)C)c1	Mot1-301 SUMO 720
O=C(NC1CC1)C1CCN(C2CCN(Cc3ccccc3C(F)(F)F)CC2)CC1	Mot1-301 SUMO 312.6
Cc1ccc(S(=O)(=O)N(C)Cc2ccc(C(=O)N/N=C3\CCCC(=O)C3)cc2)cc1	none
S=C(NCCN1CCCCC1)Nc1ccc(Br)cc1	Mot1-301 SUMO 348
Cc1snnc1C(=O)NC(=S)Nc1ccccc1	none
CCN(CC)S(=O)(=O)c1cc(OCC(N)=O)c(C)cc1Cl	V-ATPase pHluor 14
O=C1OCCC1Sc1nnc(-c2ccc3c(c2)OCO3)n1-c1ccccc1 (stereo not given)	Mot1-301 SUMO 340
C=C(C)CNC(=S)N/N=C1\CCCCc2ccccc21	Mot1-301 SUMO 311
CCOC(=O)CN(C)C(=O)CCc1nnc(-c2ccsc2)o1	Mot1-301 SUMO 610.6
O=C(Nc1cccc(S(=O)(=O)NC2=NCCC2)c1)c1cc(Cl)ccc1[N+](=O)[O-]	none
O=C(CSc1ccc(Cl)cc1)NCc1ccco1	none
CC(C)(C)c1ccc(NC(=O)Nc2ccc(F)cc2)cc1	AI-2 QS modul -85
COc1ccc(Cl)cc1NC(=O)CN1CCN(S(=O)(=O)N2CCOCC2)CC1	Mot1-301 SUMO 291
CCC(=O)N1c2ccc(S(=O)(=O)NCCc3ccc(OC)c(OC)c3)cc2CC1C (stereo not given)	none
CCc1cccc(CC)c1NC(=O)CCCSc1nc2ccccc2s1	none
Cc1ccc(S(=O)(=O)NC2=C(N3CCN(c4ccccc4F)CC3)C(=O)c3ccccc3C2=O)cc1	none
Cc1cccc(NC2=C/C(=N/S(=O)(=O)c3cccs3)c3ccccc3C2=O)c1	none (no result: AI-2 QS modul)
O=C1/C(=C/C=C/c2ccco2)SC(=S)N1c1ccc(O)cc1	none
O=c1[nH][nH]c(=O)n1-c1ccccc1	none
COc1ccccc1Oc1ccc(N2CC(C(=O)OCC(=O)c3ccccc3)CC2=O)cc1 (stereo not given)	none
